The source made the active and inactive calls. Unless noted, how the calls were made is not given here.
Key:
[1] = compounds binding Alexa647 anti-His antibody – biochemical, small-molecule microarray, 635 nm fluorescence, artefact control for SMM control protein annotation, primary screen (AID 1128); details: higher = more signal;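 further: score merges feature fluorescence with signal-to-noise for each printed compound spot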
[2] = test system: Human papillomavirus type 1a E7 protein (residues 1-88); assay: HPV1a E7 small-molecule binders, primary screen, biochemical, small-molecule microarray, residues 1-88, 635 nm (AID 1129); details: small-molecule microarray binding, fluorescence 635 nm; higher = more signal
[3] = molecular target: Focal adhesion kinase 1 (Homo sapiens) (UniProt Q05397); assay: PTK2 protein binding on printed compound slides – biochemical, small-molecule microarray, 635/667 nm fluorescence, BSA, DTT, primary screen (AID 1130); details: 635 nm fluorescence, higher = more signal;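 further: composite of spot emission at 667 nm and signal to noise over triplicate slides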
Focal adhesion kinase 1 (Homo sapiens), sequence (Q05397 whole entry, looked up): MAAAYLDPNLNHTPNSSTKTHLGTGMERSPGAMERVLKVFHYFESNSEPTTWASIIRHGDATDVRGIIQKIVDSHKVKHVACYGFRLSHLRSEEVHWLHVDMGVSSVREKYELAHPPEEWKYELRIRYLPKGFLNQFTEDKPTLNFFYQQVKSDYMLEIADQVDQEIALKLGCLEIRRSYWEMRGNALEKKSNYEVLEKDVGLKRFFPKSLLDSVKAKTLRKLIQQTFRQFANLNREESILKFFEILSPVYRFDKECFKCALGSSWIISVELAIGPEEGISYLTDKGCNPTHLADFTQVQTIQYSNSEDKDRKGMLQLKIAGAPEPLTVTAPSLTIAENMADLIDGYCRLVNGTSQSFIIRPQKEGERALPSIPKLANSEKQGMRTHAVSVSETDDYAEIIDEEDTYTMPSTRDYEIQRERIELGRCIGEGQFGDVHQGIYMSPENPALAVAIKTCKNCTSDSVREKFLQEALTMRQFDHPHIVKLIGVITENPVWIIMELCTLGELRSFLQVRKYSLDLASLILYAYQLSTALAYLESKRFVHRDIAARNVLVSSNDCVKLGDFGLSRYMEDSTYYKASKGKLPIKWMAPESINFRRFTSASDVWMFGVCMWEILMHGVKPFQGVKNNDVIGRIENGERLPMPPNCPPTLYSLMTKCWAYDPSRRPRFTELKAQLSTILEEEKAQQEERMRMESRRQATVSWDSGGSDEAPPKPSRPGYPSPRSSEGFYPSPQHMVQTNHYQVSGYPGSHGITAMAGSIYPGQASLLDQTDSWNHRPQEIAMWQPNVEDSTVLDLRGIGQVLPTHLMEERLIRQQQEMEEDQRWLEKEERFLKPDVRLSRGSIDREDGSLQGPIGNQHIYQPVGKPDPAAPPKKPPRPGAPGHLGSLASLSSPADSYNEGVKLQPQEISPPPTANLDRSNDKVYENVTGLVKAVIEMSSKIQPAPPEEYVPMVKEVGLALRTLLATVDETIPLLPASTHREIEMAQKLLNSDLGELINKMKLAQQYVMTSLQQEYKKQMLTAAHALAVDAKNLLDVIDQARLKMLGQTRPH

[4] = test system: Fibrinogen (Alexa647-labelled); assay: Alexa647-fibrinogen binding to printed small molecules – biochemical, small-molecule microarray, 635/667 nm fluorescence, artefact control for SMM control-protein annotation, profiling panel (AID 1131); details: fibrinogen-A647 binding fluorescence, higher = more signal;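 further: z-score merges 667 nm fluorescence with per-spot signal-to-noise over triplicate slides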
[5] = molecular target: Follistatin (Homo sapiens) (UniProt P19883); assay: FST protein binding to printed compounds – biochemical, small-molecule microarray, 635/667 nm fluorescence, primary screen (AID 1132); details: 635 nm fluorescence, higher = more signal
Follistatin (Homo sapiens), sequence (P19883 whole entry, looked up): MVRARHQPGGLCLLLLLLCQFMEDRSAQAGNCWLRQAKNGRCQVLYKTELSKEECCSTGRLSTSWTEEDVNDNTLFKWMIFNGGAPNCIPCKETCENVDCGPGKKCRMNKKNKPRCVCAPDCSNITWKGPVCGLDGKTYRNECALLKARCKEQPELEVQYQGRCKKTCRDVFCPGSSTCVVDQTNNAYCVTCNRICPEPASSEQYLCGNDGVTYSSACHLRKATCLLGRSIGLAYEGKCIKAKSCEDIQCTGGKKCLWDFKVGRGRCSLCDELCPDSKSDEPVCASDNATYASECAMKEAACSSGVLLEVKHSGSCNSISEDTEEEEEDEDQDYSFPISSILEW

[6] = molecular target: Fibroblast growth factor 2 (Homo sapiens) (UniProt P09038); assay: basic fibroblast growth factor binding to printed compounds – biochemical, small-molecule microarray, 635/667 nm fluorescence, primary screen (AID 1133); details: FGF2, fluorescence 635/667, higher = more signal
Fibroblast growth factor 2 (Homo sapiens), sequence (P09038 whole entry, looked up): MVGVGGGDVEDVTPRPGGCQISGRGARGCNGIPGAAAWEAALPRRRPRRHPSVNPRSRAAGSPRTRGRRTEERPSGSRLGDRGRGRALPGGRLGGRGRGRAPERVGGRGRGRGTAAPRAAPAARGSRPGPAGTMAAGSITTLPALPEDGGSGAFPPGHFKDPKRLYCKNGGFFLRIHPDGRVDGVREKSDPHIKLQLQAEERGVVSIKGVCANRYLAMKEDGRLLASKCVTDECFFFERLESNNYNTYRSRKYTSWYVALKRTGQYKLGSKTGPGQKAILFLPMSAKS

[7] = JC-1 mitochondrial potential readout, lung cancer cells – cell-based, A549, JC-1 fluorescence, basal, 24 h, 100 nL, profiling panel (AID 1138); details: higher = more signal;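 further: A549 lung adenocarcinoma cells under basal conditions with no added stimulus; test concentration not given here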
Lefty1 = Lefty1 protein binding to printed compounds – biochemical, small-molecule microarray, 635/667 nm fluorescence, primary screen (AID 1139); details: fluorescence 635/667, higher = more signal
[8] = test system: wheat germ agglutinin (Triticum aestivum), Alexa647-labelled; assay: Alexa647-WGA lectin binding to printed small molecules – biochemical, small-molecule microarray, 635/667 nm fluorescence, artefact control for SMM control-protein annotation, profiling panel (AID 1140); details: WGA-A647 binding, 635 nm fluorescence, higher = more signal;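 further: score merges 667 nm feature emission with signal to noise over triplicate slides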
[9] = molecular target: Luciferin 4-monooxygenase (Photinus pyralis) (UniProt P08659); assay: inhibition of purified Photinus pyralis luciferase – biochemical, luminescence, purified enzyme, 2006 set, primary screen (AID 1141); details: purified firefly luciferase, SteadyGlo luminescence, 30 min; higher = more signal, called active from +8 up or from −8 down;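 further: cell-free assay with purified firefly luciferase at 100 ng per well in PBS; test concentration not given here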
Luciferin 4-monooxygenase (Photinus pyralis), sequence (P08659 whole entry, looked up): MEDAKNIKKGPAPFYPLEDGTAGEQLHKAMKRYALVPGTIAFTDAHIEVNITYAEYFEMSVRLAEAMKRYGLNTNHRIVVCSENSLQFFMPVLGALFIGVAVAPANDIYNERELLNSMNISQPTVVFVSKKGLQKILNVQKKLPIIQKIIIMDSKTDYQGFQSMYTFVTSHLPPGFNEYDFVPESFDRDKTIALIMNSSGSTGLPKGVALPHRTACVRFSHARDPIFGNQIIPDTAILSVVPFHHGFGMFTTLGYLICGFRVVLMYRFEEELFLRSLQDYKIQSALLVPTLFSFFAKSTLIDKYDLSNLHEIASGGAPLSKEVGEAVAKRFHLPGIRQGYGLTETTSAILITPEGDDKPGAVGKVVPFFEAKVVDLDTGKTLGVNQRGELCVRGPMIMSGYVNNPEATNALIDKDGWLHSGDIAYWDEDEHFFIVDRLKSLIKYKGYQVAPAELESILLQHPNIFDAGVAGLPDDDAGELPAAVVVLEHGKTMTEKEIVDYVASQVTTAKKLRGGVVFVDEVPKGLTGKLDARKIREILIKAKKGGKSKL

[10] = test system: Wnt5a (protein binding on small-molecule microarray); assay: small molecules binding Wnt5a protein – biophysical, small-molecule microarray, 635/667 nm fluorescence, primary screen (AID 1142); details: 635 nm fluorescence, higher = more signal;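 further: fluorescence read at 667 nm with signal to noise per printed feature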
[11] = ATP-based viability of Huh7 replicon cells – cell-based, CellTiter-Glo luminescence, basal, 48 h, cytotoxicity control for HCV replication inhibitor project, primary screen (AID 1143); details: higher = more signal, called active from +8 up or from −8 down;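 further: Huh7 hepatoma cells carrying a hepatitis C replication reporter with no stimulus; test concentration not given here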
[12] = Pseudomonas biofilm growth suppression – PAO1 strain, BacTiter-Glo luminescence, LB-PBS, primary screen (AID 1144); details: P. aeruginosa PAO1 biofilm, 12 h, higher = more signal
[13] = basal CRE-LacZ reporter activity in PC12 – cell-based, unstimulated, primary screen (AID 1145); details: no forskolin, luminescence, 4.5 h, higher = more signal, called active from +8 up or from −8 down
[14] = forskolin-driven CRE-LacZ activity in PC12 – cell-based, CRE-LacZ reporter, forskolin-stimulated, primary screen (AID 1146); details: luminescence, 4.5 h, higher = more signal, called active from +8 up or from −8 down;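 further: PC12 cells with 6xCRE LacZ reporter stimulated by forskolin 10 µM; beta-galactosidase reporter signal reflecting CREB driven transcription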
[15] = molecular target: Streptavidin (Streptomyces avidinii) (UniProt P22629); assay: compounds binding control protein streptavidin – biophysical, small-molecule microarray, 635/667 nm fluorescence, artefact control for SMM compound annotation, primary screen (AID 1147); details: higher = more signal;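 further: signal reflects streptavidin binding to arrayed compounds as a control protein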
Streptavidin (Streptomyces avidinii), sequence (P22629 whole entry, looked up): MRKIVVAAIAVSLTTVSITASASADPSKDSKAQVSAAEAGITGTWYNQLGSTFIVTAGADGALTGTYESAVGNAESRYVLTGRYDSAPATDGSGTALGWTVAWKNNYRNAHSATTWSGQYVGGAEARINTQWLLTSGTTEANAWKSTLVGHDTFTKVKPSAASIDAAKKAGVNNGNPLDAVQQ

[16] = probe aInhba binding on compound microarray – biochemical, small-molecule microarray, 635/667 nm fluorescence, primary screen (AID 1148); details: higher = more signal;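 further: score merges 667nm spot fluorescence with signal-to-noise for antibody binding to printed compounds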
Torsin-1A (Homo sapiens) [17] = molecular target: Torsin-1A (Homo sapiens) (UniProt O14656); assay: TOR1A wild-type binding on microarray – cell lysate, small-molecule microarray, lysate, 635/667 nm, primary screen (AID 1149); details: COS7 hTOR1A-WT lysate, 635 nm fluorescence, higher = more signal
Torsin-1A (Homo sapiens), sequence (O14656 whole entry, looked up): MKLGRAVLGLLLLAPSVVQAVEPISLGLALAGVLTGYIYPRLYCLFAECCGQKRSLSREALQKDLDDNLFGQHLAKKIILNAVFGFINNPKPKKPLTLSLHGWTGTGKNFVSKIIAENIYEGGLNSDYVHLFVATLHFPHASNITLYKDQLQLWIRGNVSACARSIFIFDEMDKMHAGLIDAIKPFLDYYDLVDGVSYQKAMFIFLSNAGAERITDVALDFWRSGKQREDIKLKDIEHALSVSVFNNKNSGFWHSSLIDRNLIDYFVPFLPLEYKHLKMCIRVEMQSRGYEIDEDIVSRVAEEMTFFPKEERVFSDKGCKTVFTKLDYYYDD

Torsin-1A (Homo sapiens) [18] = molecular target: Torsin-1A (Homo sapiens) (UniProt O14656); assay: torsin A mutant lysate binding on microarrays – cell lysate, small-molecule microarray, COS7 lysate, 635/667 nm fluorescence, primary screen (AID 1150); details: COS7 hTOR1A mutant lysate, 635 nm fluorescence, higher = more signal;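 further: score pools 667 nm emission and signal to noise measuring lysate protein binding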
[19] = test system: Sonic hedgehog protein (Shh); assay: Sonic hedgehog microarray binding compounds – biochemical, small-molecule microarray, 635/667 nm fluorescence, primary screen (AID 1151); details: 635 nm fluorescence, higher = more signal;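 further: Shh protein binding to compounds spotted on small-molecule microarray slides; score combines spot fluorescence intensity with signal-to-noise across triplicate slides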

SMILES	composite z-score [1]	composite z-score [2]	composite z-score [3]	composite z-score [4]	composite z-score [5]	composite z-score [6]	z-score [7]	composite z-score (Lefty1)	composite z-score [8]	z-score [9]	composite z-score [10]	z-score [11]	z-score [12]	z-score [13]	z-score [14]	composite z-score [15]	composite z-score [16]	composite z-score (Torsin-1A (Homo sapiens) [17])	composite z-score (Torsin-1A (Homo sapiens) [18])	composite z-score [19]
O=C1C2C=CC(C(O)c3ccc(F)cc3)N(Nc3ccccc3F)C2C(=O)N1c1ccccc1 (stereo not given)	1.55	1.13	0.198	0.958	1	-0.514	-0.227	-0.497	1.17	1.28 (inactive)	-0.0864	0.486 (inactive)	-0.746 (inactive)	0.433 (inactive)	1.53 (inactive)	0.59	0.254	0.0654	0.845	-0.166
CC(C)(C)OC(=O)CC[C@@]12N=C(c3ccc(OCCCO)cc3)O[C@@H]1c1ccccc1N(CCS(=O)(=O)c1ccccc1)C2=O	2.03	1.19	0.412	0.129	1.3	0.109	0.84	0.644	0.653	-7.46 (inactive)	0.251	-3.45 (inactive)	0.114 (inactive)	-0.389 (inactive)	-1.71 (inactive)	0.901	0.0737	-0.0101	0.537	1.27
C=C(CCCC)C(=O)CC[C@H](OC(C)=O)c1cccc(OCCO)c1	-0.393	-0.755	0.5	-1.29	-0.732	-0.546	-0.299	-0.492	-0.881	0.0336 (inactive)	-0.247	-3.51 (inactive)	0.428 (inactive)	0.914 (inactive)	-0.057 (inactive)	-0.613	-0.183	-0.576	-0.132	0.103
COc1ccc(C(O)C2C=CC3C(=O)N(c4ccccc4)C(=O)C3N2Nc2ccc(C(C)C)cc2)cc1OCc1ccccc1 (stereo not given)	0.893	1.17	-0.149	0.973	1.22	0.254	-0.182	0.094	1.22	-1.96 (inactive)	0.409	-0.0843 (inactive)	-2.09 (inactive)	1.4 (inactive)	-0.465 (inactive)	1.89	0.341	0.385	0.554	0.55
C=C(/C(=C/C[C@@H](OC(C)=O)c1ccc(OCCO)cc1)c1cnc2ccccc2c1)C(C)C	0.204	0.408	0.166	-0.59	1.1	0.757	1.04	0.806	0.983	-1.6 (inactive)	0.0701	-1.07 (inactive)	-0.25 (inactive)	0.681 (inactive)	-0.45 (inactive)	0.376	-0.084	-0.969	0.576	1.67

Source: PubChem BioAssay
